Experiment [1] is described as follows: E. coli DRC41 culture turbidity changes, primary screen, E. coli filamentation inducer project, strain DRC41, OD650, 48 h (AID 1152).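 Further: E. coli MC1000 strain DRC41 lacking acrAB efflux pump and sulA.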 Conditions: E. coli DRC41 (acrAB sulA), higher = more signal, called active from +8 up or from −8 down.
The nature of experiment [2]: small-molecule binders of probe aLefty1, primary screen, biochemical, small-molecule microarray, 635/667 nm fluorescence (AID 1153).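 Further: score merges spot fluorescence with signal-to-noise ratio from the scanned slide images.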 To be noted: higher = more signal.
A short description of experiment [3]: PSAC antagonists in infected red cells, primary screen, cell-based, P. falciparum Indochina, OD700, 1 h (AID 1154). To be noted: P. falciparum Indochina infected RBC osmotic lysis, higher = more signal, called active from +8 up or from −8 down.
Experiment [4] in a line: PSAC antagonists in infected red cells, primary screen, cell-based, P. falciparum Indochina, OD700, 2 h (AID 1155).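 Further: lysis reports solute entry through the parasite surface anion channel PSAC; channel blockers reduce lysis of infected cells.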 To be noted: P. falciparum Indochina infected erythrocytes, osmotic lysis OD700; higher = more signal, called active from +8 up or from −8 down.
Experiment [5] is described as follows: osmotic lysis modulators in infected erythrocytes, primary screen, PSAC antagonist project, cell-based, P. falciparum Indochina, OD700, 3 h (AID 1156). To be noted: higher = more signal, called active from +8 up or from −8 down.
Experiment [6] is described as follows: PSAC antagonists in infected red cells, primary screen, cell-based, P. falciparum Indochina, OD700, 18 h (AID 1157). To be noted: P. falciparum Indochina infected erythrocytes, osmotic lysis OD700, 18 h; higher = more signal, called active from +8 up or from −8 down.
The nature of experiment [7]: modulators of S6 phosphorylation in cells, primary screen, cell-based, A549, cytoblot, luminescence, serum-stimulated (AID 1158).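 Further: serum-stimulated A549 lung adenocarcinoma cells; signal is phosphorylated S6 detected by cytoblot immunostaining with HRP secondary.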 To be noted: A549 phospho-S6 cytoblot, 5 h, higher = more signal.
The target of experiment [8] is NADPH oxidase 2 (Homo sapiens) (UniProt P04839). As to the kind of experiment: NOX2-dependent H2O2 signal modulators, primary screen, NOX inhibitor project, cell-based, HEK293-NOX2, PMA-stimulated, Amplex Red fluorescence (AID 1159). Further: test concentration not given here. Conditions: 45 min, higher = more signal, called active from +8 up or from −8 down.
The target in experiment [9] is NADPH oxidase 4 (Homo sapiens) (UniProt Q9NPH5). As to the kind of experiment: NOX4-dependent H2O2 signal modulators, primary screen, NOX inhibitor project, cell-based, HEK293-NOX4, tetracycline-induced, Amplex Red fluorescence (AID 1160). Conditions: 45 min, higher = more signal, called active from +8 up or from −8 down.
Experiment [10] has as its target NADPH oxidase 5 (Homo sapiens) (UniProt Q96PH1). As to the kind of experiment: NOX5-dependent H2O2 signal modulators, primary screen, NOX inhibitor project, cell-based, HEK293-NOX5, Amplex Red fluorescence (AID 1161). Conditions: HEK293-NOX5, ionomycin, 45 min, higher = more signal.
The nature of experiment [11]: A549 cell viability effects, profiling panel, calcein-AM fluorescence, 48 h, basal (AID 1162). Further: test concentration not given here. To be noted: higher = more signal.
The nature of experiment [12]: adipocyte viability effects, profiling panel, cell-based, 3T3-L1 adipocytes, calcein-AM fluorescence, 48 h, basal (AID 1163). Further: test concentration not given here. To be noted: 3T3-L1 adipocytes viability, higher = more signal.
Experiment [13] in a line: HepG2 cell viability effects, profiling panel, calcein-AM fluorescence, 48 h, basal (AID 1164). Further: test concentration not given here. To be noted: higher = more signal.
Experiment [14] in a line: MM1S cell viability effects, profiling panel, calcein-AM fluorescence, 48 h, basal (AID 1165).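 Further: viability of MM1S multiple myeloma cells under basal unstimulated conditions; test concentration not given here.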 To be noted: higher = more signal.
The nature of experiment [15]: basal RPMI8226 viability, no added stimulus, profiling panel, cell-based, calcein-AM fluorescence, 48 h, PK04 Diversity Set (AID 1166).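 Further: cells grown under basal conditions without added stimulus; test concentration not given here.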 To be noted: RPMI8226 myeloma viability, higher = more signal.
The nature of experiment [16]: basal HepG2 mitochondrial membrane potential changes, profiling panel, cell-based, JC-1 fluorescence, 24 h, 100 nL compound (AID 1167). Further: test concentration not given here. To be noted: higher = more signal.
Experiment [17] can be described thus: basal 3T3-L1 adipocyte mitochondrial potential changes, profiling panel, cell-based, JC-1 fluorescence, 3T3-L1 adipocytes, 24 h, 100 nL compound (AID 1168). Further: test concentration not given here. Conditions: JC-1 mitochondrial fluorescence, higher = more signal, called active from +8 up or from −8 down.
A short description of experiment [18]: basal RPMI8226 mitochondrial membrane potential changes, profiling panel, cell-based, JC-1 fluorescence, 24 h, 100 nL compound (AID 1169). Further: test concentration not given here. Conditions: RPMI8226 myeloma, JC-1 mitochondrial potential fluorescence, higher = more signal.
Experiment [19] can be described thus: basal MM1S mitochondrial membrane potential changes, profiling panel, cell-based, JC-1 fluorescence, 24 h, 100 nL compound (AID 1170). Further: test concentration not given here. Conditions: higher = more signal.
The nature of experiment [20]: A549 lung cancer cell viability effects, profiling panel, resazurin fluorescence, 24 h, PK04 Diversity Set (AID 1171). Further: test concentration not given here. Conditions: higher = more signal, called active from +8 up or from −8 down. A general note: Resazurin is reduced to fluorescent resorufin, in cell work by metabolically active cells.

This passage reports z-score and composite z-score results from PubChem BioAssay.

Active and inactive are the calls of the source.

Chain of NADPH oxidase 2 (Homo sapiens) (P04839 whole entry, looked up): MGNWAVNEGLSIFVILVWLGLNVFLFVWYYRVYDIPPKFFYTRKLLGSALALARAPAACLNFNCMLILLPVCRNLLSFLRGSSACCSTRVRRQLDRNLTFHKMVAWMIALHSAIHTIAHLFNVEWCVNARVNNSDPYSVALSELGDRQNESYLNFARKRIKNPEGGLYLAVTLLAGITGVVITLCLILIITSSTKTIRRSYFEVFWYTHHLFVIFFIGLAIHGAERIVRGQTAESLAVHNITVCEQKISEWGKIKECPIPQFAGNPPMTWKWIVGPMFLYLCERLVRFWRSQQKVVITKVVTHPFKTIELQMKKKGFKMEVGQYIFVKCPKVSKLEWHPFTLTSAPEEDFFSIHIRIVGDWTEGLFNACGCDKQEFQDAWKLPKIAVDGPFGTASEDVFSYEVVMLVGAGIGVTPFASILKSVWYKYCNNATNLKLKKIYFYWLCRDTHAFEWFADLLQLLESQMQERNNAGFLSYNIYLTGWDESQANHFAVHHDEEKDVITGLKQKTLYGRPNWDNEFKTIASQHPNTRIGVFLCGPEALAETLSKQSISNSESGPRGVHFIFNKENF
Chain of NADPH oxidase 4 (Homo sapiens) (Q9NPH5 whole entry, looked up): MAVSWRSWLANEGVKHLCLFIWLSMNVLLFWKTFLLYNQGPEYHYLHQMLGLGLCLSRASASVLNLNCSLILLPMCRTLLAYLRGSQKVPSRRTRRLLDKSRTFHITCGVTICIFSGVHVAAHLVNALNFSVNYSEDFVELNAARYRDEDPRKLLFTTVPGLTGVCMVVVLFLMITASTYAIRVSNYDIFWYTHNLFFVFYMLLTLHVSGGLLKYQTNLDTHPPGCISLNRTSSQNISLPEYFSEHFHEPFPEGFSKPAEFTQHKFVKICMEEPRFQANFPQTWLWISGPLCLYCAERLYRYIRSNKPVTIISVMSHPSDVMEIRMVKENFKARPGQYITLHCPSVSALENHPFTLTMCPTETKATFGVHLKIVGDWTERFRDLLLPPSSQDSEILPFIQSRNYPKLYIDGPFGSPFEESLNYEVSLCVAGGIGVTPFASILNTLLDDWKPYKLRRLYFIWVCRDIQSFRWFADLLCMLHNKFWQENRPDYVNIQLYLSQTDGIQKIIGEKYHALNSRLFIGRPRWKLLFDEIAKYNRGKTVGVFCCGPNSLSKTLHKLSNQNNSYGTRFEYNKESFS
Chain of NADPH oxidase 5 (Homo sapiens) (Q96PH1 whole entry, looked up): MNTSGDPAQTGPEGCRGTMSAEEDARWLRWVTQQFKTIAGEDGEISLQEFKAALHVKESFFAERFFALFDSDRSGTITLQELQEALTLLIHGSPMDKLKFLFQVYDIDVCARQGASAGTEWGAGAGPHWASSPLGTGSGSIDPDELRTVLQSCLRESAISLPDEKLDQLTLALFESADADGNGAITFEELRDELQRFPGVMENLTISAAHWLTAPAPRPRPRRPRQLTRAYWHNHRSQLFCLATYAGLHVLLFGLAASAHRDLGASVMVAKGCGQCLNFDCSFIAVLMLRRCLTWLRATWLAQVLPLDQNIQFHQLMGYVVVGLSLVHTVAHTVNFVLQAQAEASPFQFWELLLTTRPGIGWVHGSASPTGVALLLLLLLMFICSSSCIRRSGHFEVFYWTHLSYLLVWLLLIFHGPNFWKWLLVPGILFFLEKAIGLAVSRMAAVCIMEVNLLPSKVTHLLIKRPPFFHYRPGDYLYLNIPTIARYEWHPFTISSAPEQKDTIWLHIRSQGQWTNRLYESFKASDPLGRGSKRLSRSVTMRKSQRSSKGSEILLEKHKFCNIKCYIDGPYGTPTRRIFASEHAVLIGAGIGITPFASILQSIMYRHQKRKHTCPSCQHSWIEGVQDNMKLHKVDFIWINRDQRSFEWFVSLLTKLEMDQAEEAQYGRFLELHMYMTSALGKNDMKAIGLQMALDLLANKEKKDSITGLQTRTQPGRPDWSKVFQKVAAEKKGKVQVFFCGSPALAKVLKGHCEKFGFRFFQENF

For `C=CCN1C(=O)[C@@]2(O[C@@H](CCO)[C@H]([Si](C)(C)c3ccc(OC)cc3)[C@H]2C)c2cc(N3C(=O)COc4ccccc43)ccc21`, the z-score is -0.37 (inactive) in [1]; 24.5 (active) in experiment [3]; 11.4 (active) in experiment [4]; -0.122 (inactive) in experiment [5]; 2.68 (inactive) in experiment [6]; 0.175 in experiment [7]. For the same compound, the z-score is -0.548 (inactive) in experiment [8]; -0.111 (inactive) in experiment [9]; 0.0948 in [10]; -3.41 in experiment [11]; -0.967 in [12]; -4.72 in [13]. The z-score is -2.74 in experiment [14]; -4.33 in experiment [15]; -2.17 in experiment [16]; 2.78 (inactive) in experiment [17]; -1.01 in experiment [18]; -2.24 in experiment [19]. In experiment [20], the z-score was -5.02 (inactive). In experiment [2], this compound came in with a composite z-score of 0.0012.

For `COc1ccc(C(=O)Nc2cccc(CN3C(=O)[C@@]4(O[C@@H](CCn5cc([C@H](O)c6ccccc6)nn5)[C@H]([Si](C)(C)c5ccc(OC)cc5)[C@H]4C)c4ccccc43)c2)cc1`, the z-score was -0.677 (inactive) in experiment [1]; 4.91 (inactive) in experiment [3]; 0.715 (inactive) in experiment [4]; 0.618 (inactive) in [5]; 1.04 (inactive) in experiment [6]; 0.858 in experiment [7]. The z-score in [8] was -0.492 (inactive); in experiment [9] it was 0.663 (inactive); in experiment [10] it was 2.23; in experiment [11] it was -0.311; in experiment [12], 0.0953; in experiment [13], -3.44. For the same compound, the z-score was -2.63 in experiment [14]; -3.6 in experiment [15]; -2.16 in [16]; -0.694 (inactive) in experiment [17]; -1.03 in [18]; -2.24 in experiment [19]. Besides, the z-score in experiment [20] was -1.88 (inactive). In experiment [2], this compound returned a composite z-score of 0.379.

`C=CCOC(=O)[C@@H]1[C@H]2C(=O)O[C@H](c3ccccc3)[C@H](c3ccccc3)N2[C@H](c2ccc(OCCOC(=O)[C@H]3C[C@H]4C(=O)N[C@@H](Cc5ccccc5)C(=O)N4[C@H]3c3ccc(O)cc3)cc2)[C@@]12C(=O)Nc1ccc(I)cc12`: the z-score in experiment [1] was -1.78 (inactive); in [3], 6.54 (inactive); in experiment [4], 5.05 (inactive); in experiment [5], -2.73 (inactive); in experiment [6], 2.58 (inactive); in experiment [7] it was -1.77. Besides, the z-score in experiment [8] is 3.07 (inactive); in [9] it was 0.471 (inactive); in experiment [10], 3.69; in experiment [11], -0.688; in [12], -0.724; in experiment [13] it was -0.0809. In addition, the z-score in [14] is -3.46; in [15] it was -2.98; in experiment [16] it was -0.638; in experiment [17] it was 1.43 (inactive); in [18] it was -0.609; in [19], -1.4. The z-score in experiment [20] was -0.0596 (inactive). The compound also showed a composite z-score in [2] of -0.539.

In the case of `O=[N+]([O-])c1ccc(C[n+]2ccc(CCCO)cc2)o1`, the z-score in experiment [1] is -0.934 (inactive); in experiment [3], 1.21 (inactive); in [4], 0.331 (inactive); in [5] it was 0.616 (inactive); in [6], 0.377 (inactive); in experiment [7], 0.437. The z-score in experiment [8] is 0.00328 (inactive); in [9] it was -3.09 (inactive); in experiment [10], -0.4; in experiment [11], -0.38; in [12] it was 1.01; in experiment [13], -0.405. Besides, the z-score is -0.41 in [14]; -2.35 in [15]; -1.07 in [16]; -0.266 (inactive) in experiment [17]; -0.614 in experiment [18]; 0.5 in experiment [19]. Further, the z-score in experiment [20] was -0.77 (inactive). This compound also gave a composite z-score in experiment [2] of -0.0162.

Take `COC(=O)c1nc2oc1CC[C@@H](CO)NC(=O)N(C)Cc1cn(nn1)C[C@H](Cc1ccccc1)NC2=O`: the z-score in experiment [1] is 2.75 (inactive); in [3], 1.53 (inactive); in experiment [4], 0.394 (inactive); in experiment [5] it was 0.864 (inactive); in experiment [6] it was 0.0148 (inactive); in [7] it was 0.225. For the same compound, the z-score in experiment [8] was -0.454 (inactive); in experiment [9] it was 0.917 (inactive); in [10], 0.398; in experiment [11] it was -0.0651; in experiment [12], -0.734; in experiment [13], 0.786. The z-score in experiment [14] was 0.648; in [15] it was 0.854; in experiment [16] it was 0.136; in [17] it was 0.694 (inactive); in [18], 0.263; in experiment [19], -1.48. The z-score in [20] was -0.0624 (inactive). Also, the composite z-score in [2] is -0.145.
